Rows were chosen to be rich in hits. Some 21% of all compounds tested hit in one or more screens of this group.
Shiga inhibitor: A qHTS for Small Molecule Inhibitors of Shiga Toxin | Vero cells, Shiga toxin protein synthesis inhibition reporter | actives 9.2% (n = 290,000) | inhibition, % at 38.7 µM | AID 2315, 2010; in the data active = inhibition mostly above about 28%, no sharp cut-off; inactive = mostly below about 43%; also: 0% is about no effect
Pf growth 48h: Primary qHTS for delayed death inhibitors of the malarial parasite plastid, 48 hour incubation; P. falciparum luciferase growth in erythrocytes, 48 h; Potency, µM (series often up to 28.7 µM), inactives show at the top dose activity change, negative = inhibition, most hits filed as inhibitors; actives 5.9% (n = 310,000); also: potency is read from the fitted curve at half-maximal effect; % is scaled to controls: 0 for no effect and ±100 for the full control effect
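Luciferase-expressing P. falciparum in infected erythrocytes (2% hematocrit, 0.1% parasitemia final) in RPMI 1640/0.5% Albumax were exposed to compound for 48 hours at 37 C, 5% CO2; growth read as luminescence.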
Cycloheximide cs: Cycloheximide Counterscreen for Small Molecule Inhibitors of Shiga Toxin. cell reporter, cycloheximide protein synthesis inhibition counterscreen. max response, %. actives 12% (n = 300,000); in the data active = max response mostly above about 13%, no sharp cut-off; inactive = mostly below about 14%; also: read at 38.3 µM for the half of the compounds with a filed dose; 0% is about no effect
Pf growth 96h: Primary qHTS for delayed death inhibitors of the malarial parasite plastid, 96 hour incubation; Potency, µM (series often up to 28.7 µM), inactives show top-dose activity change, negative = inhibition, most hits filed as inhibitors; actives 6.9% (n = 320,000); P. falciparum luciferase reporter growth, 96 h; also: potency is read from the fitted curve at half-maximal effect; % is scaled to controls: 0 for no effect and ±100 for the full control effect
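Readout is luminescence from an integrated firefly luciferase in P. falciparum. Red cells, 2% hematocrit and 0.05% parasitemia final, were cultured with compound through two parasite generations (96 hours) at 37 C, 5% CO2.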
Sm TGR inh: qHTS Assay for the Inhibitors of Schistosoma Mansoni Peroxiredoxins; Schistosoma mansoni thioredoxin glutathione reductase (TGR), Q962Y6; purified TGR, DTNB reduction, TNB absorbance 405 nm; Potency, µM (series often up to 114 µM), for inactives: at the highest dose activity change, negative = inhibition, most hits filed as inhibitors; actives 3% (n = 360,000); AID 485364, 2010; also: potency is read from the fitted curve at half-maximal effect; % is scaled to controls: 0 for no effect and ±100 for the full control effect; nearly all actives have a fitted effect of over 60% in size
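Kinetic colorimetric format: TGR-catalysed, NADPH-driven DTNB reduction monitored via TNB absorbance. Enzyme dispensed at 20 nM; compound exposure 15 min at room temperature before reaction start.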
NS1 function inh: qHTS Assay for Inhibitors of Influenza NS1 Protein Function; Potency, µM (series often up to 46.1 µM), inactives show at the highest dose activity, positive = more growth; actives 0.4% (n = 270,000); calls by dose curve; also: potency is read from the fitted curve at half-maximal effect; actives are rising curves; nearly all actives have a fitted effect of over 50% in size
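Growth recovery, yeast-based: influenza A NS1 expressed in S. cerevisiae causes slow growth, and suppressors are detected by OD600. The parent strain without NS1 is used as positive control.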
* marks the source's active call; other numbers are inactive results; ? = inconclusive; . = no result shown. Unless noted, calls follow the shape of the dose curve; as a rule, active = well fitted curve in the direction sought with a large enough effect; inconclusive = small, poorly fitted or top-dose-only effect, or another doubt; inactive = no such curve, though single readings can be large; an effect the other way counts as inactive or inconclusive.

SMILES	Shiga inhibitor	Pf growth 48h	Cycloheximide cs	Pf growth 96h	Sm TGR inh	NS1 function inh
CC(=O)Cc1nsc(Nc2ccc(F)cc2)n1	65.1*	2.0%	22.3	10.4µM*	-11.8%	.
COc1cc(CN2CCCC(C(=O)c3ccccc3SC)C2)cc(OC)c1 (stereo not drawn)	-9.5	0.0%	-5.7	11.7µM*	0.0%	6.6%
CCn1nnnc1NCc1ccc(Cl)cc1	.	15.9%	-2.1	-12.1%	3.6%	9.1%
Cc1ccc(C2Oc3ccccc3C3=C2C(c2cccs2)n2ncnc2N3)cc1 (stereo not drawn)	-11.5	11.7µM*	0.2	?	-6.8%	8.8%
COc1cccc(NC(=O)c2c(C)oc3nc(C)nc(N4CCCC4)c23)c1	.	.	.	.	1.7%	.
CCC1=NN(S(=O)(=O)c2ccc(C)cc2)C(O)(C(F)(F)F)C1 (stereo not drawn)	13.9	-13.5%	-3.1	4.0%	5.5%	.
CCOC(=O)N1CCN(CCCc2ccccc2)CC1	28.2	0.4%	2.6	3.4%	0.0%	7.5%
CCc1ccc(/C=C/c2c([N+](=O)[O-])c(=O)n(C)c(=O)n2C)cc1	-3.2	2.33µM*	11.6	37.8%	3.1%	-10.9%
COc1cc(OC)c(N(C)S(=O)(=O)c2cccc(C(=O)NC3=NCCS3)c2)cc1Cl	8.4	10.4µM*	-2.5	?	-3.2%	8.1%
Cc1cc(OCCN2CCCCCC2)ccc1[N+](=O)[O-]	-3.0	4.3%	1.5	25.4%	-1.7%	-9.0%
COc1ccc(-c2cc3nc(-c4ccccc4)cc(N4CCCC(O)C4)n3n2)cc1 (stereo not drawn)	-11.1	8.28µM*	1.6	-7.7%	0.2%	4.5%
Cc1ccc(Cl)cc1N1CCN(C(=O)c2cn(C)c3ccc(S(=O)(=O)N4CCCCC4)cc3c2=O)CC1	.	.	.	.	0.9%	.
Cc1ccc(C(=O)Cn2nnc3ccccc32)cc1C	139.7*	303.4%	69.4*	263.3%	7.9%	-6.5%
CCCCOC(=O)N/N=C/C=C/c1ccccc1	13.3*	60.3%	20.7*	?	2.3%	-7.7%
COCCn1c(SCC(=O)Nc2ccc(C(F)(F)F)cc2)nc2c([nH]c3ccccc32)c1=O	.	.	.	.	-1.3%	.
COc1ccc(C(=O)NNS(=O)(=O)c2ccc(OC)cc2)cc1	-16.1	26.5%	8.2	?	-3.1%	9.4%
COc1cc(/C=C2/C(=N)N3C(=NC2=O)SN=C3S(=O)(=O)C(C)C)ccc1OC(=O)c1ccco1	12.0	-1.1%	-2.2	?	-20.7%	1.5%
O=C(NC(=S)Nc1ccc(N2CCN(C(=O)c3ccccc3)CC2)cc1)c1cccs1	-9.3	?	-4.1	-13.1%	?	10.5%
Cc1[nH]c2ccccc2c1/C=N\NC(=O)CNc1ccc2c(c1)OCO2	-23.4	20.4%	13.4	-10.5%	?	23.1%
O=C(O)c1ccc(/C=C2\COc3ccccc3C2=O)cc1	63.1	-33.7%	22.2*	30.7%	?	-21.4%
C/C(=N\NC(=O)CCn1nnc2ccccc21)c1cccs1	51.4*	30.3%	33.0*	38.8%	16.3%	-4.0%
Cc1cccc(-n2c(C)n[nH]c2=S)c1	-10.4	9.3%	-3.1	49.4%	-21.4%	14.3%
O=C(c1ccccc1)N1CCN(C(=O)c2ccccc2)CC1	-4.7	31.2%	5.9	-27.2%	1.3%	1.3%
Cc1ccc2oc(=O)n(CCNC(=O)Nc3ccc(C)c(F)c3)c2c1	.	.	.	.	3.1%	.
COc1ccc(N(C)S(=O)(=O)c2cccc(C(=O)Nc3ccc(-n4cnnn4)cc3)c2)cc1	-16.5	10.4µM*	-2.8	?	-24.6%	-19.7%
CCC(C)(C)C(=O)Nc1cccc(Cl)c1C	-0.8	12.7%	-3.6	?	6.6%	.
COc1ccc(/C=C2\CCc3ccccc3C2=O)cc1CN1CCOCC1	93.7*	-0.7%	30.1*	-24.9%	-1.0%	-1.8%
